# From PubChem BioAssay (NCI)
# The panel holds about 83,000 compounds, 20% with a hit somewhere; the sample as a whole holds those more often.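 Single-concentration screen, 48 h exposure, 96-well plates. Endpoint: percent growth. Below 10 = active.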 A number with no mark means an inactive call. Activity calls are given as the source filed them.
# Test system: HL-60(TB) leukemia
# Experiment: NCI-60 one-dose screen, 48 h (100 = growth as untreated, 0 = no growth, -100 = all killed)
# Details: 10 µM unless noted
row,Compound,growth
1,CCN(CC)CCCCCCNc1cc(OC)c(Cl)c2cccnc12,119%
2,COc1ccc2sc(N(Cc3cccnc3)C(=O)c3ccc(C#N)cc3)nc2c1,63.4%
3,CCOC(=O)c1c2c(n(-c3ccc(C#N)cc3)c1-c1ccccc1)C=CCC2,82.9%
4,CC(=O)O[C@H]1CC[C@]2(C)[C@H]3CC=C4[C@@H]5CC(C)(C)CC[C@]5(C(=O)N5CCN(CCC#N)CC5)CC[C@@]4(C)[C@]3(C)CC[C@H]2C1(C)C,12.9%
5,O=C(COc1ccc(/C=C2\Oc3ccc4ccccc4c3C2=O)cc1)c1ccc([N+](=O)[O-])cc1,75.9%
6,c1ccc2[nH]c(-c3ccc(-c4nccc5c4[nH]c4ccccc45)cc3)nc2c1,-42.1% (active)
7,COc1ccc(/C=C/C(=O)/C=C(/C=C/c2ccc(OC)c(OC)c2OC)OB(F)F)c(OC)c1OC,8.53% (active)
8,Cc1c(-c2ccccc2)[nH]c2ccccc12,106%
9,Cc1ccc(-c2nc3ccc(Cl)cn3c2NC2CCCCC2)o1,61.7%
10,N#C/C=C(\c1ccc([N+](=O)[O-])cc1)n1nnc2cc(Cl)c(Cl)cc21,13.3%
11,CCN(CC)CCOc1ccc2c(c1O)C(=O)c1ccccc1C2=O,71.4%
12,CCC(C)(C)C(=O)O[C@H]1C[C@@H](C)C=C2C=C[C@H](C)[C@H](CC[C@@H]3CC(SCCN)CC(=O)O3)[C@H]21 (stereo partly drawn),37.6%
13,Cc1n(Cc2ccc3ccccc3n2)cc[n+]1Cc1ccc2ccccc2n1,34.2%
14,CC(=O)Nc1c(C(=O)Nc2ccccc2)sc2nc3c(cc12)C(OC(C)=O)CCC3 (stereo not drawn),18.6%
15,CN(C)c1ccc2cc(-c3ccc(Cl)c(Cl)c3)c(N)nc2c1,10.5%
16,COc1ccc(N2CCN(c3nc(-c4ccccc4)c(C#N)c(=O)[nH]3)CC2)cc1,55.2%
17,CCCCCS(=O)(=O)Nc1ccc(C(=O)O)cc1,101%
18,O=c1[nH]c(-c2ccccc2)nc2sc3cc(O)ccc3c12,-33.5% (active)
19,COc1cccc(-c2nn(-c3ccccc3)cc2-c2ccnc(NCCNS(=O)(=O)c3ccc(C(F)(F)F)cc3)c2)c1,-20.9% (active)
20,O=c1cc(SCc2ccccc2)nc[nH]1,82.3%
21,Cc1cc(N2CCOCC2)nc(N(CCCNc2ccnc3cc(Cl)ccc23)Cc2ccco2)n1,-26.3% (active)
22,CCOC(=O)c1sc(NC(=O)COc2cccc(/C=C3\CCc4cc(OC)ccc4C3=O)c2)nc1C,-52.9% (active)

row,Compound,growth
1,CCOC(=O)C(c1ccccc1)N1C(=O)c2ccccc2C1=O (stereo not drawn),115%
2,CCCCCCCCn1ccc2cc(NC(=O)CN3CCN(c4cc(C)nc(Cl)n4)CC3)ccc21,83.3%
3,Cc1cn(C(C=O)OC(C=O)CO)c(=O)[nH]c1=O (stereo not drawn),103%
4,CCCCCCCCCCCCCCCC[N+]1(CC)CCCC1,-69.9% (active)
5,O=C(Nc1ccc(OCc2nnc(-c3ccc(Cl)cc3)o2)c(F)c1)Nc1ccc(Cl)c(C(F)(F)F)c1,-18.5% (active)
6,Cc1ccc(-c2nc(/C=C3/C(=O)N(C)c4ccc(F)cc43)c3ccccn23)cc1,102%
7,Cc1cnc(Nc2ccc(OCCN3CCCC3)cc2)nc1NCc1ccco1,81.2%
8,CCCCSc1ccc2nc(-c3ccc(OCCCN=C(N)N)cc3)cn2c1,41.1%
9,COc1ccc2nc3c(cc2c1)C(=O)CC(C(F)(F)F)C3 (stereo not drawn),-15.1% (active)
10,Clc1ccc2c(c1)NC1(CCSc3ccccc31)n1nccc1-2 (stereo not drawn),97.4%
11,C[C@H]1[C@H](C)CC[C@]2(C(=O)O)CC[C@]3(C)C(=CC[C@@H]4[C@@]5(C)C/C(=C/c6cccnc6)[C@H](O)C(C)(C)[C@@H]5CC[C@]43C)[C@H]12,-16.5% [100 µM] (active)
12,COc1ccc(N)c(-c2cc3c(c4c2[nH]c2ccc(OC)cc24)CCCC3)c1,78.8%
13,O=C(Nc1cccc(-c2ccc(Cl)c(C(F)(F)F)c2)c1)C1CCN(Cc2cccc3cccnc23)CC1,-53.9% (active)
14,CCOC(=O)CN(c1sc(C)c(C)c1C(=O)OCC)S(=O)(=O)c1ccc(C)cc1,94.2%
15,O=c1cc(CSc2nnc(SCc3cc(=O)oc4c3ccc3ccccc34)o2)c2ccc3ccccc3c2o1,97.8%
16,Cc1cccc(N2CCC(=O)NC2=S)c1,98.6%
17,COc1ccc(-c2nc3c(ncc4ccc(=O)[nH]c43)s2)cc1,80.1%
18,CC1(C)N=C(N)N=C(N)N1c1cccc(CN)c1,86.8%
19,COc1cccc(/C=C2\Oc3cc(OCCN4CCCC4)ccc3C2=O)c1,99.6%
20,CCc1ccccc1C(=O)N(CC)CC,95.1%
21,O=C(NC(CSSCC(NC(=O)c1ccccc1)C(=O)O)C(=O)O)c1ccccc1 (stereo not drawn),60.7%
